The values below come from PubChem BioAssay (NCI).

Molecules are shown by their SMILES. About 83,000 compounds went through this panel and 20% of them were active in at least one assay; those are over-represented in the sample as a whole.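 Values shown are percent growth following 48 h exposure of cells in 96-well plates to a single concentration of compound; below 10 was considered active.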 The source made the active and inactive calls.

The assay relates to MDA-MB-468 breast. As to the kind of experiment: NCI-60 one-dose screen, 48 h (100 = growth as untreated, 0 = no growth, -100 = all killed). Conditions: 10 µM unless noted.
Take `CCOC(=O)c1c(C)nc2c(c1N)CC(=O)N2Cc1ccc(OC)cc1`: the growth is 36.2% (inactive).

Consider `COc1ccc(C(=S)N2CCN(c3cccc(C)c3)CC2)cc1OC`, for which the growth was 66.3% (inactive).

Turning to `O=[N+]([O-])c1ccc(C(Br)c2ccc([N+](=O)[O-])cc2)cc1`, the growth is 112% (inactive). As for `NC(=O)C1=C[C@H]2[C@H]3C=C[C@@]2(O)C(=O)O[C@@H]3O1`, the growth is -5.42% (active). For the compound `COc1ccc(-c2nc(S(=O)(=O)c3ccccc3)c(S(=O)CC(=O)N3CCC(C)CC3)o2)cc1` (stereo unspecified), the growth was -15% (active). On to `Oc1ccc(CCCCCCc2ccc(O)cc2)cc1`, for which the growth is 99.5% (inactive).

Take `N#CN1CCC[C@H]1C(=O)N1CCc2c(-c3[nH]nc4ncccc34)cccc21`: the growth was -19% (active).

As to `Nc1nc(=O)n([C@H]2CC=C(CO)O2)cc1F`, the growth is 106% (inactive). Regarding `c1ccc(Nc2ccccn2)nc1`, the growth is 93.3% (inactive). Consider `O=c1nc(NO)[nH]c(=O)n1Cc1ccc(F)cc1`, for which the growth was 107% (inactive).

In the case of `Cc1ccc(-c2cnc3sc(C(=O)NCCc4ccccc4)c(C)n23)cc1`, the growth was 93.1% (inactive). For `c1ccc([I+]c2ccccc2)cc1`, the growth was 15.2% (inactive).

As for `C=CCC(CCC(CC=C)C(=O)OCC)C(=O)OCC` (stereo unspecified), the growth was 108% (inactive). With `COc1ccc(-c2nc(-c3nc4cc(Cl)c(Cl)cc4[nH]3)c3ccccn23)cc1`, the growth was 66.6% (inactive). For `Cc1cc(C(=O)Nc2cc(Nc3ncccc3-c3ncnc4nc[nH]c34)ccc2F)cc(C(C)(C)C#N)c1` the value was 87.7% (inactive); for `O=C(CSc1nnc(-c2ccc(Cl)c(Cl)c2)n1-c1ccccc1)Nc1ccc(C(=O)/C=C/c2ccc(Cl)cc2)cc1`, 98.4% (inactive).
